These results are taken from PubChem BioAssay (Tox21).

The target of assay [1] is Nuclear receptor subfamily 1 group I member 3 (Homo sapiens) (UniProt Q14994). In words: qHTS assay to identify small molecule antagonists of the constitutive androstane receptor (CAR) signaling pathway (AID 1224838).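 Also: HepG2 cells stably expressing hCAR with CYP2B6 luciferase reporter stimulated by CITCO; nearly all actives have a fitted effect of over 40% in size.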 The essentials: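 Antagonist mode used CITCO at a final 50 nM to activate CAR in human hepatoma HepG2 cells carrying stable hCAR and a 2.2 kb CYP2B6 promoter-luciferase construct. Compounds were tested at 15 concentrations over 24 h, with luminescence as the end point.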

The target is the same in assay [2]. The assay is described as follows: qHTS assay to identify small molecule agonists of the constitutive androstane receptor (CAR) signaling pathway (AID 1224839). Also: nearly all actives have a fitted effect of over 15% in size. Also: potency is read from the fitted curve at half-maximal effect. Summed up:
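Using human hepatoma HepG2 cells engineered with hCAR and a CYP2B6-2.2kb reporter, 15-concentration compound series were incubated 24 h alongside PK11195 at 0.75 uM final, with luminescence quantified afterwards.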

The nature of assay [3]: qHTS assay to identify small molecule antagonists of the estrogen related receptor signaling pathway with the pleiotropic PPARgamma coactivator (PGC) from Tox21 10K library - cell viability counter screen (AID 1224840; active = well fitted cell-killing curve with a large enough effect in the repeat runs, not every such curve was filed as active; also: nearly all actives have a fitted effect of over 40% in size). The essentials:
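Multiplexed viability counter screen in the PGC/ERR cell line: cells treated with DMSO-dissolved compounds for 17.5 hours at 37 C, then viability measured as CellTiter-Fluor fluorescence.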
Background: In qHTS, concentration-response curves come from the screen itself.

A short description of assay [4]: qHTS assay to identify small molecule antagonists of the estrogen related receptor signaling pathway with the pleiotropic PPARgamma coactivator (PGC) from Tox21 10K library (AID 1224841; call rule not given here; also: actives are mostly falling curves and most rising ones were filed inactive; nearly all actives have a fitted effect of over 50% in size; also: potency is read from the fitted curve at half-maximal effect). The essentials:
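Steps: plate 2,000 PGC/ERR cells per well; incubate 6 h at 37 C with 5% CO2; transfer compounds from DMSO stocks by pin tool; incubate 18 h at 37 C; add One-Glo; measure luminescence 30 min later.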

Assay [5] in a line: qHTS assay to identify small molecule agonists of the estrogen related receptor signaling pathway with the pleiotropic PPARgamma coactivator (PGC) from Tox21 10K library (AID 1224842). Also: nearly all actives have a fitted effect of over 15% in size. Also: potency is read from the fitted curve at half-maximal effect. The essentials:
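Luminescence from One-Glo (30 min, room temperature) measured after PGC/ERR cells had 18 h at 37 C with pinned compound (23 nL in DMSO). Cells had been seeded at 2,000 per well and pre-incubated 6 h.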

The nature of assay [6]: qHTS assay to identify small molecule agonists of the hypoxia (HIF-1) signaling pathway (AID 1224846; active = well fitted activation curve with a large enough effect in the signal ratio in the repeat runs, not every such curve was filed as active; the % refers to the signal ratio). The essentials: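 Compounds from the Tox21 10K library, dissolved in DMSO, are tested for induction of a hypoxia response element–controlled beta-lactamase reporter in ME-180 cells. Exposure lasts 17 hrs at 37C after a 5 hr settling period, followed by CCF4-AM FRET substrate.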

Assay [7] is described as follows: qHTS assay to identify small molecule agonists of H2AX - cell viability counter screen (AID 1224847; calls by dose curve;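 also: wild-type CHO-K1 cells; top concentration of the series differs between compounds; nearly all actives have a fitted effect of over 30% in size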). The essentials:
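After overnight plating of 1000 CHO-K1 cells per well, a 15-concentration compound series was applied for 3 hr at 37C. Luminescence from CellTiter-Glo, read following 30 min at room temperature, reflected cell viability.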

Assay [8] is described as follows: qHTS assay to identify small molecule antagonists of the estrogen related receptor (ERR) signaling pathway from Tox21 library (AID 1224848). Also: nearly all actives have a fitted effect of over 50% in size. Also: potency is read from the fitted curve at half-maximal effect. The essentials: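 Luciferase luminescence (ONE-Glo, 30 min room temperature) was the read-out. Cells of the NTP-supplied ERR line, 2,000 per well, were given 6 h at 37 C before compound addition in DMSO and 18 h exposure at 37 C.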

A short description of assay [9]: qHTS assay to identify small molecule agonists of the estrogen related receptor (ERR) signaling pathway from Tox21 library (AID 1224849; calls by dose curve; also: nearly all actives have a fitted effect of over 15% in size). The note with it: ERR reporter cell line, ONE-Glo luciferase, 18 h; at 92.4 µM (top of the series) unless noted. Summed up: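 Cells carrying the ERR reporter were plated and allowed to settle for 6 h, exposed to library compounds for 18 h at 37 C, then lysed with ONE-Glo and luminescence measured.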

Assay [10] in a line: qHTS RealTime-Glo MT Cell Viability Assay in HepG2 cells - 24 hour (AID 1224867). Also: nearly all actives have a fitted effect of over 50% in size. Also: potency is read from the fitted curve at half-maximal effect. Summed up:
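HepG2 cells (600/well) were dispensed with RealTime-Glo reagents, incubated 5 h at 37 °C, then treated with compounds in DMSO for up to 40 h. Nonlytic NanoLuc luminescence reflecting viable cells was read at each stated time point.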

Assay [11] can be described thus: qHTS RealTime-Glo MT Cell Viability Assay in HEK293 cells - 32 hour (AID 1224868). Also: nearly all actives have a fitted effect of over 50% in size. Also: potency is read from the fitted curve at half-maximal effect. The essentials:
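HEK293 cells seeded with NanoLuc/prosubstrate reagent, rested 5 h at 37 C, then dosed and kept at 37 C up to 40 h. Nonlytic real-time luminescence from viable cells read at 0, 8, 16, 24, 32 and 40 h.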

A short description of assay [12]: A CellTox Green Cytotoxicity Assay to monitor cytotoxicity in HEK293 cells - 0 hour (AID 1224869). Also: nearly all actives have a fitted effect of over 50% in size. The essentials:
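Cells (HEK293, 600/well) and dye reagent are dispensed together. After 5 h at 37 C, 23 nL compound is pinned in. Plates stay at 37 C for 40 h with fluorescence read at 0h, 8h, 16h, 24h, 32h and 40h.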

A short description of assay [13]: qHTS RealTime-Glo MT Cell Viability Assay in HepG2 cells - 40 hour (AID 1224870). Also: nearly all actives have a fitted effect of over 50% in size. Summed up: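 Real-time viability: cells seeded at 600 per well together with NanoLuc and cell-permeant prosubstrate, compounds added after 5 h incubation. Luminescence tracked at 0, 8, 16, 24, 32 and 40 h of exposure.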
Assay [14] concerns the target Luciferin 4-monooxygenase (Photinus pyralis) (UniProt P08659). The assay is described as follows: qHTS assay to identify small molecule inhibitors of firefly luciferase (AID 1224835). Also: nearly all actives have a fitted effect of over 25% in size. Summed up: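 Inhibition of purified Photinus luciferase is measured by luminescence. Substrate levels (D-luciferin, ATP) sit at their KM values. Each compound is tested in a concentration series.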

Assay [15] in a line: qHTS assay to identify small molecule antagonists of the constitutive androstane receptor (CAR) signaling pathway - cell viability counter screen (AID 1224837). Also: nearly all actives have a fitted effect of over 45% in size. Summed up: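 Viability was measured with CellTiter-Fluor in a HepG2 line carrying stably transfected hCAR and a CYP2B6-2.2kb construct. Cells were exposed for 23 hr at 37 C to 15 compound concentrations with 50 nM CITCO as agonist.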

Assay [16] is described as follows: qHTS assay to identify small molecule agonists of the hypoxia (HIF-1) signaling pathway - cell viability counter screen (AID 1224844; calls by dose curve; also: nearly all actives have a fitted effect of over 50% in size; also: potency is read from the fitted curve at half-maximal effect). Summed up: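 Cytotoxicity was measured in parallel with the HRE-driven beta-lactamase readout: after 17 hrs of compound exposure at 37C, HRE-bla ME-180 cells received CellTiter-Glo and luminescence was recorded 30 min later.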

A short description of assay [17]: qHTS assay to identify small molecule agonists of the constitutive androstane receptor (CAR) signaling pathway - cell viability counter screen (AID 1224836). Also: nearly all actives have a fitted effect of over 45% in size. The essentials:
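Multiplexed viability check: HepG2-CYP2B6-hCAR cells, 15-point compound dosing, 0.75 uM PK11195 final, 23 h at 37 C, CellTiter-Fluor fluorescence.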

The target of assay [18] is Thyrotropin receptor (Homo sapiens) (UniProt P16473). In words: qHTS assay to identify small molecule agonists of the thyroid stimulating hormone receptor (TSHR) signaling pathway (AID 1224843; calls by dose curve; also: nearly all actives have a fitted effect of over 45% in size; also: potency is read from the fitted curve at half-maximal effect). Summed up:
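Agonist activity read as cAMP rise via d2/cryptate HTRF competition, 1 h room-temperature detection, in HEK293 cells expressing TSHR. Fifteen-point titrations, each run in triplicate, with a 30 min room-temperature incubation beforehand.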

A short description of assay [19]: qHTS assay to identify small molecule agonists of H2AX (AID 1224845; active = well fitted activation curve with a large enough effect in the signal ratio in the repeat runs, not every such curve was filed as active; the % refers to the signal ratio). The essentials: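 Phospho-H2AX Ser139 measured by HTRF (ex 320 nm; em 665 and 620 nm) after 24 hr antibody incubation. Compounds, 15 concentrations, 0.76% DMSO, were applied to CHO-K1 cells for 3hr at 37C before lysis.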
Assay [20] is described as follows: qHTS assay to identify small molecule antagonists of the estrogen related receptor (ERR) signaling pathway from Tox21 library - cell viability counter screen (AID 1224834). Also: nearly all actives have a fitted effect of over 30% in size. The essentials:
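ERR cells, 2,000/well; 6 h settle at 37 C/5% CO2; pin-tool compound transfer in DMSO; 17.5 h at 37 C; CellTiter-Fluor, 30 min; fluorescence intensity.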

Each structure is given as a SMILES string. Values without a mark were called inactive. Results filed as inconclusive are left out. Calls of active or inactive are those of the source. Unless noted, calls follow the shape of the dose curve; as a rule, active = well fitted curve in the direction sought with a large enough effect in the repeat runs; inconclusive = weak or mixed curves; inactive = no such curve, though single readings can be large; an effect the other way counts as inactive or inconclusive.
% is scaled to controls: 0 for no effect and ±100 for the full control effect.

Sequence of Nuclear receptor subfamily 1 group I member 3 (Homo sapiens) (Q14994 whole entry, looked up): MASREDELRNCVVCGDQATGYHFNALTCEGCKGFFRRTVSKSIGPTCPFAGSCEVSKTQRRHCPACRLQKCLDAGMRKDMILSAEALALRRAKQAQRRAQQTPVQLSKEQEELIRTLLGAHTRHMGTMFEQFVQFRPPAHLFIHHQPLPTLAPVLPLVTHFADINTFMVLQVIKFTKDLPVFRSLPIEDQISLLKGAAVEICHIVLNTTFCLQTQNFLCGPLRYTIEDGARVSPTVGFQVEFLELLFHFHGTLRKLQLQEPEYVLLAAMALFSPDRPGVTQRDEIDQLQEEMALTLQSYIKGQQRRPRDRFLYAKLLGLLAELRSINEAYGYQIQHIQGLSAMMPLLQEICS
Sequence of Luciferin 4-monooxygenase (Photinus pyralis) (P08659 whole entry, looked up): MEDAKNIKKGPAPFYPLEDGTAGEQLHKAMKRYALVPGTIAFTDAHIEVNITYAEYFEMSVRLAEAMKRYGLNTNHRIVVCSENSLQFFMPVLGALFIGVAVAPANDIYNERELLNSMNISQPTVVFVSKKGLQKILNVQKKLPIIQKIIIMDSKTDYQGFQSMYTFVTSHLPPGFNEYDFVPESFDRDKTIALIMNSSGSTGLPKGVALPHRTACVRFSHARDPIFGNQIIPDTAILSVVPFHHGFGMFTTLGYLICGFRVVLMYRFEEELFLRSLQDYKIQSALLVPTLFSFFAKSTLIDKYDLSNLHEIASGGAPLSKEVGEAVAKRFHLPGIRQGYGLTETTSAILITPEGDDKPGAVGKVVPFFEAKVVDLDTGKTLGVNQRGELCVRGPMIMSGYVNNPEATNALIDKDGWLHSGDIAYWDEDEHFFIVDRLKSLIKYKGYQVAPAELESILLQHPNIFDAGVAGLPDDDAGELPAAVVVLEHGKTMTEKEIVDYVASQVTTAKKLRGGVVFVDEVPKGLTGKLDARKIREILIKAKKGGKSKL
Sequence of Thyrotropin receptor (Homo sapiens) (P16473 whole entry, looked up): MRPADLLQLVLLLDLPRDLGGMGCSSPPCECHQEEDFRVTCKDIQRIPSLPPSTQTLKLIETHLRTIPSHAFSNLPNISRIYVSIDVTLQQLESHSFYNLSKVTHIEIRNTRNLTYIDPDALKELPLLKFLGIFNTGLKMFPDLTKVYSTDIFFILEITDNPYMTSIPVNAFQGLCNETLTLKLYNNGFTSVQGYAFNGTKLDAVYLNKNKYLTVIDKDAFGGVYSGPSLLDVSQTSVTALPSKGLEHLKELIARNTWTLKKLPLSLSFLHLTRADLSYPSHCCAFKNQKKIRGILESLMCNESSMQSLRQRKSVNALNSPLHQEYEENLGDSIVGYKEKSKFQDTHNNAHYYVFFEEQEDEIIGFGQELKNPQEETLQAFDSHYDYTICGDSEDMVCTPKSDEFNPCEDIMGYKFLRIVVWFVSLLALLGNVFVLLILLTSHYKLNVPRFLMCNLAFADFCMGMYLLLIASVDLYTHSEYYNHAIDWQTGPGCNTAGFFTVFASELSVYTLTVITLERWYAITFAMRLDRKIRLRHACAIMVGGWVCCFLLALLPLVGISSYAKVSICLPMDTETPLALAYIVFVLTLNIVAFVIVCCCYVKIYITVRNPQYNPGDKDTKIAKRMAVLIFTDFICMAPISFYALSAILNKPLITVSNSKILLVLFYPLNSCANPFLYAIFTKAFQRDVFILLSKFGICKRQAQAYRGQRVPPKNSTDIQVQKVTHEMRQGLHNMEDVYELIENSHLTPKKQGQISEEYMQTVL

For the compound `Clc1ccc(Nc2nnc(Cc3ccncc3)c3ccccc23)cc1`, the Potency entry in assay [1], in assay [3], in assay [5], in [7], in [10] and in [12] was “inactive” each time. Besides, the Potency entry in assay [13] is “inactive”. Moreover, the Potency is 7.5 µM (active) in assay [2], 13.3 µM (active) in [4], 11.9 µM (active) in assay [8] and 21.3 µM (active) in assay [11]. For the same compound, in assay [6], the call was inactive. The activity change, positive = activation in assay [9] was -42.3% [at 42.5 µM].

As for `Oc1cccc(O)c1O`, the Potency result in assay [14], in [15], in [1], in [2], in assay [3] and in [4] was “inactive” in each case. Moreover, the Potency entry in [16], in assay [8], in [10], in assay [11], in assay [12] and in assay [13] was “inactive” throughout. For the same compound, in assay [5], the Potency is 8.56 µM (active). Also, the outcome in [6] was inactive. Also, the activity change, positive = activation in [9] was 0.0681%.

In the case of `CCOc1ccc(Cc2nccc3cc(OCC)c(OCC)cc23)cc1OCC`, the Potency entry in assay [14], in assay [17], in assay [1], in assay [2], in assay [3] and in assay [18] was “inactive” each time. In addition, the Potency result in [16], in assay [19] and in [12] was “inactive” throughout. Besides, the outcome in assay [6] was inactive. In addition, the Potency was 12 µM (active) in [10] and 6.01 µM (active) in [11].

Turning to `O=c1c(O)c(-c2ccc(O)cc2)oc2cc(O)cc(O)c12`, the Potency entry in assay [17], in [1], in assay [3], in [4], in [5] and in [18] was “inactive” each time. Besides, the Potency result in [16], in assay [8], in assay [10], in [11] and in assay [12] was “inactive” in each case. In addition, the Potency in assay [2] is 36.8 µM (active). In addition, the activity change, positive = activation in [9] is 4.05% [at 42.5 µM].

As for `CCOc1cccc(-n2cc(C(=O)N3CCN(c4cc(C(=O)O)c5ccccc5c4)CC3)nc2-c2ccc(C)cc2)c1`, the Potency result in assay [14], in [17], in assay [15], in assay [1], in [2] and in [5] was “inactive” in each case. Besides, the Potency entry in [10], in [11], in [12] and in [13] was “inactive” each time. In [6], the compound was classed as inactive. Also, in [9], the activity change, positive = activation is -37.7%.

For the compound `CC(C)C(O)(c1ccc(OC(F)(F)F)cc1)c1cncnc1` (stereo not given), the Potency result in [20], in assay [17], in assay [15], in assay [1], in assay [2] and in assay [3] was “inactive” throughout. In addition, the Potency entry in assay [16], in [19], in assay [7], in assay [10], in assay [12] and in assay [13] was “inactive” throughout. In assay [18], the Potency is 48.4 µM (active). For the same compound, in assay [6], the result was inactive.

Turning to `CCOC(=O)[C@H](CCc1ccccc1)N[C@@H](C)C(=O)N(CC(=O)O)C1Cc2ccccc2C1`, the Potency entry in assay [14], in assay [17], in assay [15], in assay [3], in assay [19] and in assay [7] was “inactive” throughout. Moreover, the Potency entry in [10], in assay [11] and in [12] was “inactive” throughout. In addition, in assay [16], the Potency is 7.56 µM (active). Also, the result in [6] was inactive.
